# Methyltransferases – Primary Screen for Target Class Profiling of Small Molecule Inhibitors of Methyltransferases | AID 1745853, 2022 | 3.9% of 25,000 active | purified enzyme, MTase-Glo SAH luminescence; hits give low values | calls only at 40 µM; call rule not given here
#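 Each enzyme was assayed with SAM and its substrate. SAH formation detected by MTase-Glo luminescence; single-point 40 uM screen[…].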
# An asterisk follows results filed as active; i = inactive; + = active, no number. The entries come from a sample that favours hits as a whole. % is scaled to controls: 0 for no effect and ±100 for the full control effect.
SMILES,Methyltransferases
Cc1ccc(C(=O)Cn2nc3n(C(C)C)c(=O)c4ccc(C(=O)NCC(C)C)cc4n3c2=O)c(C)c1,i
CC(O)/C=C/C1C(C)C(O[C@@H]2O[C@H](CO)[C@@H](O)[C@H](O)[C@H]2O)C(O)CC1(C)C (stereo partly drawn),i
Cc1cc(Cl)ccc1NS(=O)(=O)c1ccc2[nH]c3c(c2c1)CCCC3,i
CC1(C)CC[C@]2(C(=O)O[C@@H]3O[C@H](CO)[C@@H](O)[C@H](O)[C@H]3O)CC[C@]3(C)C(=CCC4[C@@]5(C)CC[C@H](O[C@@H]6O[C@H](C(=O)O)[C@@H](O)[C@H](O)[C@H]6O)C(C)(C)C5CC[C@]43C)C2C1 (stereo partly drawn),i
O=c1cc(-c2ccc(O)c(O)c2)oc2cc(O)cc(O)c12,i
CCOCCCN1C(=O)c2cc3c(OC)ccc(OC)c3n2CC1(C)C(=O)NC1CCCCCC1 (stereo not drawn),i
COc1cccc(CNC(=O)Cn2nc3n(Cc4ccc(F)cc4)c(=O)c4ccccc4n3c2=O)c1,i
O=C(/C=C/c1ccccc1O)O[C@@H]1O[C@H](CO)[C@@H](O)[C@H](O)[C@H]1O,i
CCC(C)NC(=O)c1ccc2c(=O)n(C(C)C)c3nn(Cc4ccccc4C)c(=O)n3c2c1 (stereo not drawn),i
C[C@]1(CO)C2CC[C@H]3OC(=O)C[C@H]3[C@]2(C)CC[C@H]1OC(=O)Nc1ccccc1 (stereo partly drawn),i
CC1(C)[C@@H](O)CC[C@]2(C)[C@H]3CC=C4[C@@H]5C[C@](C)(C(=O)O)CC[C@]5(C)CC[C@@]4(C)[C@]3(C)CC[C@@H]12,+
CC1(C)CC[C@]2(C(=O)O)CC[C@]3(C)C(=CCC4[C@@]5(C)CC[C@H](O[C@@H]6O[C@H](CO)[C@@H](O)[C@H](O)[C@H]6O[C@@H]6O[C@H](CO)[C@@H](O)[C@H](O)[C@H]6O)[C@@](C)(CO)C5CC[C@]43C)[C@@H]2C1 (stereo partly drawn),i
COc1ccc(/C=C/C(=O)O[C@@H]2[C@@H](O[C@@H]3O[C@H](CO)[C@@H](O)[C@H](O)[C@H]3O)[C@@H](O)[C@H](O[C@H]3C4C=CO[C@@H](O[C@@H]5O[C@H](CO)[C@@H](O)[C@H](O)[C@H]5O)C4[C@@]4(CO)O[C@@H]34)O[C@H]2C)cc1 (stereo partly drawn),i
CCN(CC)Cc1cc(C2CC(=O)Nc3n[nH]c(C(=O)O)c32)ccc1OC (stereo not drawn),i
COc1ccc(/C=C/C(=O)O[C@@H]2[C@@H](OC(C)=O)[C@@H](OC(C)=O)[C@H](O[C@H]3[C@@H]4C=CO[C@@H](O[C@@H]5O[C@H](CO)[C@@H](O)[C@H](O)[C@H]5O)[C@@H]4[C@@]4(CO)O[C@@H]34)O[C@H]2C)cc1O,+
COC1C=C(C)C(O)(CO)C2(C)CCCC(C)(C)C12 (stereo not drawn),+
Nc1ccc(-c2ccc3ncc4ccc(=O)n(-c5cccc(C(F)(F)F)c5)c4c3c2)cn1,+
CC(C)[C@@H]1CN(C(=O)CCn2ccc(=O)[nH]c2=O)C[C@H]1NC(=O)N(C)C,i
CC(C)Cn1c(CN(C)CCC2CCCCO2)cnc1S(=O)(=O)Cc1ccccc1 (stereo not drawn),i
Cc1ccc(NC(=O)Cn2nc3n(Cc4ccc(F)cc4)c(=O)c4ccccc4n3c2=O)c(Cl)c1,i
COc1cc(O)c2c(c1)C1=C[C@H](O)[C@@H](O)C[C@]1(C)OC2=O,i
COc1ccc(OC)c(NC(=O)Cn2c(=O)c3ccc(Cl)cc3n3nncc23)c1,i
COc1ccc(OC)c(CCN2C(=O)c3cc4oc(C)cc4n3CC2(C)C(=O)NC2CCCCC2)c1 (stereo not drawn),i
CCCCCNC(=O)c1ccc2c(=O)nc3c(-c4cccc(F)c4)n[nH]n3c2c1,i
Cc1cccc(N2C(=O)CSc3c(c4ccccc4n3C)C2C(=O)NCc2ccccc2)c1C (stereo not drawn),i
SMILES,Methyltransferases
CC1(C(=O)NC2CCCCC2)Cn2c(cc3occc32)C(=O)N1Cc1ccc(F)cc1 (stereo not drawn),i
O=C(O[C@@H]1O[C@H](CO)[C@@H](O)[C@H](O)[C@H]1O)c1ccccc1,i
CCn1c(=O)n(CC)c2cc(S(=O)(=O)Nc3ccc(OC)c(Cl)c3)ccc21,i
CC(O)c1cc2n(n1)CCN(S(=O)(=O)c1ccc3c(c1)NC(=O)CO3)C2 (stereo not drawn),i
Cc1ccccc1CCNC(=O)c1cc2n(n1)CC(C)(C(=O)NCc1ccccc1)N(C)C2=O (stereo not drawn),i
CN(C)c1ccc(CNC(=O)CCCn2ccc3cc(S(=O)(=O)N4CCCC4)ccc32)cc1,i
COC1OC(=O)C2=C1C1(C)CCCC(C)(C)C1CC2O (stereo not drawn),i
CCC(CC)C(c1ccc(Nc2nc3ccccc3s2)cc1)n1cncn1 (stereo not drawn),+
CCCN1C(=O)c2c(C(=O)NCCCN3CCOCC3)ncn2CC1(C)C(=O)NCc1ccc(C)cc1 (stereo not drawn),i
CC(=O)NC(CCC(=O)O)C(=O)NCCc1ccc(O)cc1 (stereo not drawn),i
CCCCN1C(=O)c2cc(C(=O)Nc3cccc(SC)c3)nn2CC1(C)C(=O)NC1CCCC1 (stereo not drawn),i
CC1CC(O)C2(C)C(C(=O)O)=CCCC2C1(C)CCc1ccoc1 (stereo not drawn),+
CC(N)(C(=O)O)c1ccc(C(=O)O)cc1 (stereo not drawn),i
COc1c2c(c(C)c3c1C(=O)OC3)O[C@@]1(C)CC(O)C(C(C)(C)O)[C@](C)(CCC(=O)O)[C@H]1C2 (stereo partly drawn),i
C[C@]1(O)CC[C@@H]2C(C(=O)O)=CO[C@@H](O[C@@H]3O[C@H](COC(=O)c4ccc(O)cc4)[C@@H](O)[C@H](O)[C@H]3O)[C@@H]21,i
COc1cc(C2Oc3c(OC)cc(/C=C/C(=O)OC[C@H]4O[C@@H](OC(C)(C)C(=O)O)[C@H](O)[C@@H](O)[C@@H]4O)cc3C2CO)ccc1O (stereo partly drawn),+
CC1=C[C@H](O)[C@H]2C(C)(C)CCC[C@]2(C)[C@@]1(O)CO,i
CN(C)CCCCCCNC(=O)c1cccc(-c2cc(O)c3ncccc3c2)c1,+
Cc1occc(=O)c1O[C@@H]1O[C@H](COC(=O)CC(C)(O)CC(=O)O)[C@@H](O)[C@H](O)[C@H]1O (stereo partly drawn),i
CCCn1c(=O)c2cc(F)ccc2n2c(SCC(N)=O)nnc12,i
CC(CNS(=O)(=O)C(C)C)c1ccc(-c2ccc(C#N)cc2)cc1 (stereo not drawn),i
C=C(C)C(=O)OC1CC2(C)OC(=CC2=O)C(=C)CC2OC(=O)C(COC)C12 (stereo not drawn),+
OC[C@@H]1CN(Cc2cccnc2)C[C@H]1c1ccccn1,i
Cc1cc(C)cc(N2C(=O)c3cc4sccc4n3CC2(C)C(=O)NC2CCCCC2C)c1 (stereo not drawn),i
COc1cc(C[C@@]2(O)CO[C@@H](c3ccc(O[C@@H]4O[C@H](CO)[C@@H](O)[C@H](O)[C@H]4O)c(OC)c3)[C@H]2CO)ccc1O,i
SMILES,Methyltransferases
CSc1ccc(CN2C(=O)c3ccc(-c4ccco4)n3CC2(C)C(=O)NC2CCCCC2)cc1 (stereo not drawn),i
COc1cc(N2CCC(N(C)C)CC2)ccc1Nc1ncc(Cl)c(Nc2ccccc2P(C)(C)=O)n1,+
O=[S+]1([O-])NC2(CCN(Cc3ccc(F)cc3)CC2)CNc2ccccc21,i
Brc1c(Br)c(Br)c2[nH]cnc2c1Br,+
O=C(Cn1ccc2cc(S(=O)(=O)N3CCCCC3)ccc21)NCCc1c[nH]c2ccccc12,i
COc1cccc(CNC(=O)C2(N3C[C@@H](C)O[C@@H](C)C3)Cc3ccccc3C2)c1,i
O=C(CCc1ccccc1)N1CCCC(CN2CCCC2)CC1 (stereo not drawn),i

# Bioassay records: PubChem, National Center for Advancing Translational Sciences (NCATS)
